Reference: PubChem BioAssay (NCATS)
Inconclusive results are not listed. A number with no mark means an inactive call. Active and inactive are the calls of the source. Calls follow the shape of the dose curve; as a rule, active = well fitted curve in the direction sought with a large enough effect; inconclusive = small, poorly fitted or top-dose-only effect, or another doubt; inactive = no such curve, though single readings can be large; an effect the other way counts as inactive or inconclusive.

Assays:
[1] = Quantitative High-Throughput drug screen in 47 multiple myeloma cell lines against the NCATS MIPE library collection: KHM11_PLB cell viability assay (AID 1918962); also: nearly all actives have a fitted effect of over 35% in size
Procedure, shortened: (§1)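 Myeloma cell lines, 500 cells per well, exposed to MIPE 4.0 library compounds for 48 h at 37C, 5% CO2. Viability from ATP by CellTiter-Glo luminescence; normalised to DMSO (100%) and media-only (0%) wells.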

[2] = Quantitative High-Throughput drug screen in 47 multiple myeloma cell lines against the NCATS MIPE library collection: JIM3_ECACC cell viability assay (AID 1918963; also: nearly all actives have a fitted effect of over 35% in size)
Procedure, shortened: as §1

[3] = Quantitative High-Throughput drug screen in 47 multiple myeloma cell lines against the NCATS MIPE library collection: JIM1_ECACC cell viability assay (AID 1918964)
Procedure, shortened: as §1

[4] = Quantitative High-Throughput drug screen in 47 multiple myeloma cell lines against the NCATS MIPE library collection: INA6_PLB cell viability assay (AID 1918965; also: nearly all actives have a fitted effect of over 55% in size)
Procedure, shortened: as §1

[5] = Quantitative High-Throughput drug screen in 47 multiple myeloma cell lines against the NCATS MIPE library collection: JJN3_DSMZ cell viability assay (AID 1918966; also: nearly all actives have a fitted effect of over 50% in size)
Procedure, shortened: as §1

[6] = Quantitative High-Throughput drug screen in 47 multiple myeloma cell lines against the NCATS MIPE library collection: H1112_PLB cell viability assay (AID 1918967; also: nearly all actives have a fitted effect of over 30% in size)
Procedure, shortened: as §1

[7] = Quantitative High-Throughput drug screen in 47 multiple myeloma cell lines against the NCATS MIPE library collection: KMS27_JCRB cell viability assay (AID 1918970); also: nearly all actives have a fitted effect of over 30% in size
Procedure, shortened: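 Myeloma cells (500 per well) were exposed to MIPE 4.0 compounds for 48 h at 37 °C, 5% CO2; viability was read as ATP luminescence with CellTiter-Glo, normalized to DMSO-only (100%) and media-only (0%) wells.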

[8] = Quantitative High-Throughput drug screen in 47 multiple myeloma cell lines against the NCATS MIPE library collection: KMS12BM_JCRB cell viability assay (AID 1918971); also: nearly all actives have a fitted effect of over 35% in size
Procedure, shortened: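 Viability readout: CellTiter-Glo luminescence following 5 min room-temperature incubation with reagent. Prior exposure: 48 h, 37C, humidified 5% CO2, 500 cells per well.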

[9] = Quantitative High-Throughput drug screen in 47 multiple myeloma cell lines against the NCATS MIPE library collection: Karpas25_ECACC cell viability assay (AID 1918968; also: nearly all actives have a fitted effect of over 35% in size)
Procedure, shortened: as §1
Potency is read from the fitted curve at half-maximal effect.

Row | SMILES | Potency [1] | Potency [2] | Potency [3] | Potency [4] | Potency [5] | Potency [6] | Potency [7] | Potency [8] | Potency [9]
1 | CCN(CC)CCCCNc1ncc2cc(-c3cc(OC)cc(OC)c3)c(NC(=O)NC(C)(C)C)nc2n1 | 9350 nM (active) | 23500 nM (active) | 20900 nM (active) | 16600 nM (active) | 20900 nM (active) | 23500 nM (active) | 16600 nM (active) | 18700 nM (active) | 
2 | COc1cc2ncnc(Nc3ccc(F)c(Cl)c3)c2cc1NC(=O)C=CCN1CCCCC1 | 3320 nM (active) | 6620 nM (active) | 10500 nM (active) | 3720 nM (active) | 20900 nM (active) | 8330 nM (active) |  | 18700 nM (active) | 
3 | Cc1cc(Nc2ncnc3ccc(-c4ccc(CNCCS(C)(=O)=O)o4)cc23)ccc1Oc1ccn2ncnc2c1 | 6620 nM (active) | 9350 nM (active) | 5260 nM (active) | 1870 nM (active) | 18700 nM (active) | 6620 nM (active) |  | 18700 nM (active) | 332 nM (active)
4 | Cc1ccc(NC(=O)C2(c3ccc4c(c3)OC(F)(F)O4)CC2)nc1-c1cccc(C(=O)O)c1 | 66.2 nM (active) | 118 nM (active) | 41.8 nM (active) | 29.6 nM (active) | 148 nM (active) | 118 nM (active) | 46.9 nM (active) | 29.6 nM (active) | 33.2 nM (active)
5 | Cc1[nH]nc2ccc(-c3cncc(OC[C@@H](N)Cc4ccccc4)c3)cc12 | 235 nM (active) | 2090 nM (active) | 1870 nM (active) | 935 nM (active) | 1180 nM (active) | 1870 nM (active) | 2090 nM (active) | 4180 nM (active) | 2960 nM (active)
6 | CC1(O)CC(c2nc(-c3ccc4ccc(-c5ccccc5)nc4c3)c3c(N)nccn23)C1 (stereo unspecified) | 4180 nM (active) | 148 nM (active) | 10.5 nM (active) | 6620 nM (active) | 6620 nM (active) | 23500 nM (active) | 2350 nM (active) | 16600 nM (active) | 372 nM (active)
7 | Cc1ccc(C(N)=O)cc1Nc1nccc(-c2cn(C(C)C)c3cnccc23)n1 | 3320 nM (active) | 5260 nM (active) | 2350 nM (active) | 2640 nM (active) | 4690 nM (active) | 3320 nM (active) | 3320 nM (active) |  | 3720 nM (active)
8 | COc1cccc2c(NCc3ccccc3)nc(-n3c(N)nc4ccccc43)nc12 | 3320 nM (active) | 2960 nM (active) | 1870 nM (active) | 3720 nM (active) | 6620 nM (active) | 7430 nM (active) | 1050 nM (active) | 9350 nM (active) | 2640 nM (active)
9 | Cc1cc(C(=O)N2CCN(c3cccc(Cl)c3)CC2)n(-c2ccccc2)n1 | 418 nM (active) | 418 nM (active) | 11.8 nM (active) | 418 nM (active) |  | 833 nM (active) | 148 nM (active) | 264 nM (active) | 1320 nM (active)
10 | COc1ccc(-c2cc3c(C)nc(N)nc3n(C3CCC(OCCO)CC3)c2=O)cn1 (stereo unspecified) | 29.6 nM (active) | 66.2 nM (active) | 7.4 nM (active) | 148 nM (active) | 83.3 nM (active) | 662 nM (active) | 26.4 nM (active) | 59 nM (active) | 
11 | CC1=C(CO)C(=O)O[C@@H]([C@@H](C)[C@H]2CC[C@H]3[C@@H]4C[C@H]5O[C@]56[C@@H](O)C=CC(=O)[C@]6(C)[C@@H]4CC[C@]23C)C1 | 209 nM (active) | 209 nM (active) | inactive | 105 nM (active) | 662 nM (active) | 418 nM (active) |  |  | 132 nM (active)
12 | CN1CCN(c2cc(C(=O)Nc3ccc4c(c3)-c3c(c(C(N)=O)nn3-c3ccc(F)cc3)CC4)c(Cl)cn2)CC1 | 5900 nM (active) | 6620 nM (active) | 8330 nM (active) | 1050 nM (active) | 235 nM (active) | 2350 nM (active) | 7430 nM (active) |  | 2350 nM (active)
13 | C1=CCOCc2cc(ccc2OCCN2CCCC2)Nc2nccc(n2)-c2cccc(c2)OCC1 | 1660 nM (active) | 2640 nM (active) | 743 nM (active) | 1480 nM (active) | 4180 nM (active) | 5260 nM (active) | 1480 nM (active) |  | 
14 | COc1cc2c(Oc3ccc(-c4cnc(Nc5ccc(F)cc5)n(C)c4=O)cc3F)ccnc2cc1OCCCN1CCOCC1 | 8330 nM (active) | 5900 nM (active) | 1180 nM (active) | 14800 nM (active) | 11800 nM (active) | 14800 nM (active) | 1180 nM (active) | 20900 nM (active) | 1870 nM (active)
15 | COc1cc2c(NC3CCN(C(C)C)CC3)nc(C3CCCCC3)nc2cc1OCCCN1CCCC1 | 4690 nM (active) | 8330 nM (active) | 23500 nM (active) | 3720 nM (active) | 13200 nM (active) | 9350 nM (active) | 7430 nM (active) | 7430 nM (active) | 
16 | CC[C@@]1(O)C(=O)OCc2c1cc1n(c2=O)Cc2cc3cc(O)ccc3nc2-1 | 590 nM (active) | 1660 nM (active) | 235 nM (active) | 16.6 nM (active) | 1870 nM (active) | 148 nM (active) | 18.7 nM (active) | 526 nM (active) | 209 nM (active)
17 | CC(C)c1ccc(Cn2ccc3c4c(N)nc(NC5CC5)nc4ccc32)cc1 | 14800 nM (active) | 148 nM (active) | 1870 nM (active) | 1480 nM (active) |  | 9350 nM (active) |  | 7430 nM (active) | 5900 nM (active)
18 | COc1ccc(C(=O)CC2(O)C(=O)Nc3c(Cl)ccc(Cl)c32)cc1 (stereo unspecified) | inactive | 2350 nM (active) | 1050 nM (active) | 2350 nM (active) | 6620 nM (active) | 13200 nM (active) | 1050 nM (active) |  | 5260 nM (active)
19 | CN1CCC(CNc2ccc3ncc(-c4cccc(OC(F)(F)F)c4)n3n2)CC1 | 6620 nM (active) | 9350 nM (active) | 8330 nM (active) | 4690 nM (active) |  | 8330 nM (active) | 14800 nM (active) | 20900 nM (active) | 7430 nM (active)
20 | Nc1cc(C(F)(F)F)c(-c2cc(N3CCOCC3)nc(N3CCOCC3)n2)cn1 | 1050 nM (active) | 743 nM (active) | 46.9 nM (active) | 1320 nM (active) | 3720 nM (active) | 743 nM (active) | 209 nM (active) | 1050 nM (active) | 743 nM (active)
21 | COc1cc(C)c(Sc2cnc(NC(=O)c3ccc(CNC(C)C(C)C)cc3)s2)cc1C(=O)N1CCN(C(C)=O)CC1 (stereo unspecified) | 18700 nM (active) | 4180 nM (active) | inactive | 18700 nM (active) |  | 14800 nM (active) | inactive | 14800 nM (active) | 4690 nM (active)
22 | Nc1ncnc2c1c(-c1cnc3[nH]ccc3c1)nn2C1CCCC1 | 296 nM (active) | 4690 nM (active) | 526 nM (active) | 209 nM (active) | 2350 nM (active) | 6620 nM (active) | 209 nM (active) |  | 209 nM (active)
23 | C=C1C(=CC=C2CCC[C@]3(C)[C@@H]([C@H](C)C=C[C@H](C)C(C)C)CC[C@@H]23)C[C@@H](O)C[C@@H]1O | 9350 nM (active) | 7430 nM (active) | 526 nM (active) | 1480 nM (active) |  | 2350 nM (active) | 118 nM (active) |  | 935 nM (active)
